SW480 rerep: induces DNA re-replication in SW480 colon adenocarcinoma cells; AID 624297; SW480 DNA re-replication, Hoechst DNA content imaging, 48 h; 340,000 tested, 1.8% active; Potency, µM (top dose mostly 46.1 µM), most hits filed as activators; also: nearly all actives have a fitted effect of over 55% in size
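Image-based DNA-content assay: after two days of treatment, nuclei were labelled with the DNA dye Hoechst and imaged, and hits were compounds raising the count of nuclei showing high fluorescence intensity.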
S2 tox: viability counter-screen for ATXN expression inhibitors; S2 cells (HEK-293 line with an ATXN2-luciferase reporter) viability, CellTiter-Fluor protease fluorescence, 24 h; Potency, µM (series often up to 56.7 µM), hits mostly cytotoxic; 400,000 tested, 0.49% active; AID 651635; also: nearly all actives have a fitted effect of over 40% in size
ATXN2 expr inh: reduces ATXN2 reporter expression in HEK-293 cells; HEK-293 ATXN2-luciferase reporter, luminescence, 24 h; Potency, µM (highest dose often 57 µM), usual class: inhibitors; 360,000 tested, 0.72% active; AID 1745845; also: nearly all actives have a fitted effect of over 55% in size
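ATXN2-luciferase reporter cells (luciferase flanked by upstream and downstream ATXN2 gene portions) were treated 24 h at 37 °C with compounds at up to 57 uM. SteadyGlo luminescence gave expression; GF-AFC fluorescence gave viability.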
IL-1B inflam inh: blocks inflammasome-driven IL-1 beta release | THP-1 LPS/ATP IL-1B secretion, AlphaLISA, 16 h; hits give low values | activity change, % at 57.5 µM | AID 743279 | 360,000 tested, 4.7% active; in the data active = activity change below about -50%; inconclusive = mostly about -30% to -49%
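Secreted IL-1B measured by AlphaLISA bead assay after 16 h compound exposure of THP-1 cells; compounds (final up to 57.5 uM) added 1 h before LPS (250 ng/mL) and ATP (1.25 mM) stimulation; lower signal means less secretion.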
PINK1 expr mod: modulators of PINK1 expression | Potency, µM (series often up to 76.6 µM), most hits filed as activators | PINK1 immunofluorescence, high-content cytometry, 24 h | 410,000 tested, 0.2% active; active = well fitted activation curve with a large enough effect; inconclusive = small, poorly fitted or top-dose-only effect; cell line not stated here; also: nearly all actives have a fitted effect of over 65% in size
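PINK1 protein, normally rapidly degraded, was detected by immunofluorescence after 24 hour compound treatment of a stable cell line. Titration data (5 concentrations) came from laser-scanning cytometry, with CCCP-treated wells as controls.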
MCF10A rereplic: induces DNA re-replication in MCF 10a normal breast cells; AID 624296; 350,000 tested, 2.9% active; MCF 10A DNA re-replication, Hoechst nuclear intensity, 48 h; Potency, µM (doses to about 46.1 µM), usual class: activators; also: nearly all actives have a fitted effect of over 50% in size
Hits are given with their value; n = inactive; u = inconclusive; x = no result given; [ ] = remark or other dose. Hits are enriched below; roughly 7.1% of the tested compounds scored in any of these assays. Unless noted, calls follow the shape of the dose curve; as a rule, active = well fitted curve in the direction sought with a large enough effect; inconclusive = small, poorly fitted or top-dose-only effect, or another doubt; inactive = no such curve, though single readings can be large; an effect the other way counts as inactive or inconclusive.

SMILES	SW480 rerep	S2 tox	ATXN2 expr inh	IL-1B inflam inh	PINK1 expr mod	MCF10A rereplic
S=C(NCCc1ccccc1)Nc1ccc(Br)cc1	n	n	n	-69.6	u	u
Cc1cc(C)c(NS(=O)(=O)c2cccc3cccnc23)c(C)c1	n	n	n[11.3 µM]	n	n	n
O=C(Nc1cc(Cl)cc(Cl)c1)c1ccc(Cn2c(=O)[nH]c3ccsc3c2=O)cc1	n	19µM	n	u	n	23µM
Cc1ccc(OCC(=O)N(Cc2ccc(N(C)C)cc2)C2CCS(=O)(=O)C2)cc1C (configuration not stated)	n	n	n	-72	n	n
CCN(CC)S(=O)(=O)c1cccc(C(=O)NCC2CCCO2)c1 (configuration not stated)	u	n	n	n	n	23µM
O=C(NCCc1cccs1)c1ccc(Cl)cc1	n	n	n	n	n	n
CCC(C)NCCC(=O)Nc1ccc(Cl)c(S(=O)(=O)Nc2ccc(Cl)cc2)c1 (configuration not stated)	n	n	n	-51	n	13µM
COc1ccc(C(=O)Nc2ccc(NC(=O)c3ccccn3)cn2)cc1	n	n	n	n	n	n
CCC(=O)Nc1cccc(C(=O)/C=C/c2cccs2)c1	u	u	x	-94.5	n	n
CC(=O)N/N=C/c1cc(C(C)C)cc(/C=N/NC(C)=O)c1O	15µM	x	u	n	n	18µM
CCOC(=O)C1CCC(CN(Cc2ccc(OC)cc2)S(=O)(=O)c2ccc(F)c(C(=O)Nc3cc(Cl)ccc3OC)c2)CC1 (configuration not stated)	x	n	n	x	n	x
Cc1ccccc1NC(=O)c1nnn(-c2ccc3c(c2)OCCO3)c1N	n	n	n	-65	n	n
Cc1ccc(NC(=O)Nc2ccc3c(c2)N(C)C(=O)CS3)cc1C	n	u	u	u	u	n
Cn1c(=Nc2ccccc2)sc2ccccc21	n	n	n	n	n	u
COc1ccc(Cl)cc1NC(=O)C1CCN(S(=O)(=O)c2ccc3c(c2)CCCN3C(=O)C2CCC2)CC1	x	u	n	x	n	x
CCc1cc2ccc(OC)cc2nc1SCC(=O)Nc1cc(C)on1	n	u	n	n	n	13µM
CCOC(=O)c1ccc(NC(=O)C2CCN(S(=O)(=O)Cc3ccccc3)CC2)cc1	x	n	n	x	n	x
CC1C(=O)C(C)C(c2cc(Cl)ccc2O)NC1c1cc(Cl)ccc1O (configuration not stated)	u	x	25µM	-75	n	u
COc1cc(/C=C/c2nc(C#N)c(N3CCN(C)CC3)o2)cc(OC)c1OC	x	x	x	x	n	x
COCCCNCC1C(Oc2ccc(Cl)cc2)C(=O)N1c1ccccc1C (configuration not stated)	n	n	n	-75.9	n	n
CCCS(=O)(=O)c1nc(S(=O)(=O)c2ccc(C)cc2)c(NCc2ccccc2Cl)s1	x	x	x	x	n	x
Cc1cc(C)cc(Nc2cc(C(=O)NCCCN(Cc3ccccc3)C(C)C)c3ccccc3n2)c1	x	13µM	14µM	x	n	x
COc1ccc(O)c(/C=N/NC(=S)NCCc2ccccc2)c1	n	u	u	-97.4	n	u
CC(C)Oc1cc(NC(=O)CS(=O)CC(=O)N(C)C)c(Cl)cc1Cl (configuration not stated)	n	n	n	n	n	n
COc1ccc(-n2c(=O)c3sc4ccccc4c3n(C)c2=O)cc1	x	n	n	x	n	x
SMILES	SW480 rerep	S2 tox	ATXN2 expr inh	IL-1B inflam inh	PINK1 expr mod	MCF10A rereplic
CCN1/C(=C/C=C/C=C/c2sc3ccccc3[n+]2CC)Sc2ccccc21	u	x	x	x	u	n
CC(=O)Nc1ccc(S(=O)(=O)NC2CC(=O)N(c3ccc(C)cc3)C2)cc1 (configuration not stated)	6.5µM	n	n	n	n	n
Cn1c(NC(=O)c2ccc(F)cc2)nc2ccccc21	u	n	n	n	n	n
COc1ccc(C)cc1S(=O)(=O)n1cnc(C)c1	n	n	n	n	n	n
Cc1ccc(-n2nc(C(=O)Nc3ccc(F)cc3F)c3c4ccccc4n(C)c3c2=O)cc1	x	n	n	x	n	x
CCOc1ccccc1CNC(=O)c1oc2c(c1C)-c1[nH]ncc1CC2	x	x	x	x	n	x
COc1cc(-c2cc3nc(NCCc4ccc(S(N)(=O)=O)cc4)ccn3n2)cc(OC)c1OC	x	n	n	-50	n	x
Cc1nc(N2CCCCC2)sc1C(=O)c1cccc([N+](=O)[O-])c1	n	n	n[11.3 µM]	-103	n	n
CCOC(=O)c1ccc(CNc2ncnc3nc[nH]c23)cc1	x	x	x	x	n	x
COc1ccc(NC(=S)Nc2nc(CC(=O)Nc3ccccc3OC)cs2)cc1	u	n	n	u	n	21µM
O=C(NCCNCc1ccc(F)cc1)c1ccco1	n	n	n	n	n	n
O=C(/C=C/c1cn(CC(O)CN2CCCCC2)c2ccccc12)c1cccs1 (configuration not stated)	21µM	n	n	-68	n	23µM
N#C/C(=C\c1ccc(N2CCCCC2)o1)C(=O)Nc1cccc(Br)c1	n	x	x	u	6.31µM	u
CC(=O)N1CCc2c(sc3c2c(=O)n(-c2ccccc2)c(=O)n3CC(=O)c2ccc(F)cc2)C1	x	n	n	x	n	x
Cc1ccn2c(NC(=O)c3cccc(Cl)c3)c(-c3ccccc3)nc2c1	x	u	n	x	n	x
CS(=O)(=O)NC1c2cccc3cccc(c23)C1Sc1nncn1/N=C/c1ccco1 (configuration not stated)	n	n	n	-60	n	n
CCCCCCCCN1C(=O)[C@H](CC(=O)NCCCCc2ccccc2)C[C@@]2(C(=O)OCC)CCCC=C12	x	u	u	n	u	x
Cc1ccc(C)c(S(=O)(=O)NCC(c2ccco2)S(=O)(=O)c2ccc(F)cc2)c1 (configuration not stated)	x	x	x	x	n	x
O=C(Nc1ccc(Br)cc1)c1ccc(F)c(S(=O)(=O)N2CCc3ccccc32)c1	x	x	x	x	n	x
CN1CCc2c(sc(NC(=O)c3ccco3)c2C(N)=O)C1	n	n	n	n	n	n
CCc1c(-c2ccccc2)nc2sc3c(c2c1N)CCCC3	n[9.22 µM]	n	u	-84	n	n
CCOC(=O)/C(=C\c1ccc(N2CCC(c3ccccc3)=N2)cc1)C(C)=O	1.46µM	n	n	u	n	1.46µM
COc1ccc(N2CCN(CCNC(=O)c3ccc4c(c3)[nH]c(=S)n3c5ccccc5nc43)CC2)cc1	7.31µM	n	n	n	n	n
CCN(CC)CCCN(C(=O)c1cccc(C)c1)c1nc(-c2ccc(OC)cc2)cs1	n	u	x	-50	n	n
CCCS/C(N)=N/N=C/c1cc(C)ccc1O	u	n	n	-51	n	u

Source: PubChem
